Here are results for 23 compounds from PubChem BioAssay (Tox21).

Results filed as inconclusive are left out. Unmarked numbers belong to inactive results. Active and inactive are the calls of the source. Calls come from the whole dose curve; as a rule, active = well fitted cell-killing curve with a large enough effect in the repeat runs; inconclusive = weak or mixed curves, or effect the other way; inactive = flat fitted curve, though single readings scatter.
% is set by controls: 0 for no effect and ±100 for the full control effect; potency is the fitted concentration of half-maximal effect.

This assay can be described thus: qHTS RealTime-Glo MT Cell Viability Assay in HEK293 cells - 8 hour (AID 1224887). For activity change, negative = cytotoxicity: top concentration of the series differs between compounds. Note: nearly all actives have a fitted effect of over 50% in size. Conditions: RealTime-Glo luminescence; series mostly up to 76.8 µM; activity change, negative = cytotoxicity: at the top concentration. An outline of the steps:
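Real-time viability in HEK293: signal arises when living cells convert a prosubstrate for NanoLuc in the medium, so luminescence tracks viable cell number. Compound (23 nL, DMSO) added 5 h post-seeding; kinetic reads at 0–40 h, 37 C.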
(qHTS replaces the single test concentration by a dilution series.)
`CCCCCCCCCCCC[N+](C)(C)CC(=O)[O-]`: the “activity change, negative = cytotoxicity” value is 6.71%.

With `CCOC(=O)C(C)Oc1ccc(Oc2nc3ccc(Cl)cc3o2)cc1` (stereo not drawn), the Potency was 21.9 µM (active).

In the case of `CC(Cl)C(Cl)Cl` (stereo not drawn), the “activity change, negative = cytotoxicity” value is -3.81%.

In the case of `CN(C)CCOC1=Cc2ccccc2Sc2ccc(Cl)cc21`, the “activity change, negative = cytotoxicity” value is -9.72% [at 35.3 µM].

Consider `CCCCCCCCCCCC[N+](C)(C)CCCS(=O)(=O)[O-]`, for which the “activity change, negative = cytotoxicity” value is 0.208%.

As to `CCCCOC(=O)CCS`, the “activity change, negative = cytotoxicity” value was 8.75%.

For the compound `COc1ccc([C@@H]2Sc3ccccc3NC(=O)[C@@H]2O)cc1`, the “activity change, negative = cytotoxicity” value is -2.75% [at 35.3 µM].

Consider `Cc1nc2ccccc2s1`, for which the “activity change, negative = cytotoxicity” value is 1.6%.

Consider `CCCCC(CC)C(=O)OCCOCCOCCOCCOC(=O)C(CC)CCCC` (stereo not drawn), for which the “activity change, negative = cytotoxicity” value was -34.2%.

Turning to `Cc1ccc(S(=O)(=O)NC2CCCCC2)cc1`, the “activity change, negative = cytotoxicity” value is -16.6%.

For `CC1(C)C2=CCCC(C)(C)[C@]23CC[C@H]1C3`, the “activity change, negative = cytotoxicity” value was -21.1%.

Turning to `O=C(O)c1cccc(O)c1`, the “activity change, negative = cytotoxicity” value is 9.24%.

As for `O=C(C(=O)c1ccccc1)c1ccccc1`, the “activity change, negative = cytotoxicity” value is 12.4%.

Regarding `CCCCCCCCCCCC(=O)[O][Sn]([CH2]CCC)([CH2]CCC)[O]C(=O)CCCCCCCCCCC`, the “activity change, negative = cytotoxicity” value was -27.4% [at 35.3 µM].

Regarding `CCOC(=O)OCC`, the “activity change, negative = cytotoxicity” value was 1.55%.

On to `CNCCCC1c2ccccc2C=Cc2ccccc21`, for which the “activity change, negative = cytotoxicity” value is -0.316% [at 35.3 µM].

With `Oc1ccc(Nc2ccccc2)cc1`, the Potency is 17.4 µM (active).

Turning to `Nc1nccs1`, the “activity change, negative = cytotoxicity” value is -0.406%.

Consider `CC1=C(/C=C/C(C)=C\C=C\C(C)=C\C(=O)O)C(C)(C)CCC1`, for which the “activity change, negative = cytotoxicity” value is -8.74%.

Regarding `COc1cc2ncnc(Nc3ccc(F)c(Cl)c3)c2cc1OCCCN1CCOCC1`, the Potency was 10.7 µM (active).

Consider `Cc1cc(S(=O)(=O)O)ccc1N=Nc1c(O)ccc2ccccc12`, for which the “activity change, negative = cytotoxicity” value was -25.5%.

With `CCOc1cc(N)c(Cl)cc1C(=O)NCC1CN(Cc2ccc(F)cc2)CCO1` (stereo not drawn), the Potency was 19 µM (active).

`O=C(CCC1CCN(Cc2ccccc2)CC1)c1ccc2c(c1)NCCCC2`: the Potency is 9.52 µM (active).
